“And” between values parts separate entries of the source, which are not always exact repeats. Identical values can stand only once. Results filed as inconclusive are left out. The source made the active and inactive calls. How the source made its calls: active means hit-call score of the fitted dose curve at least 0.9, where 1 is the maximum; inconclusive means response in the unintended direction; inactive means score below 0.9.

For 39 compounds, outcome and AC50 results are on record in PubChem BioAssay (EPA / NIEHS).

Test system in the first assay: not listed separately
As to the kind of experiment: ATG_XTT_Cytotoxicity: Cytotoxicity Assessment in the Attagene TRANS-FACTORIAL HepG2 Assay (AID 2283584). The procedure, abridged: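 XTT readout of cell number in transfected HepG2 cells, 24 h post-dosing; DMSO serves as negative control and baseline, with activity taken as loss of viability signal.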
Regarding `Oc1ccc(-c2ccccc2)cc1`, the compound was called inactive.

As for `Nc1cccc2ccccc12`, the compound was classed as inactive.

For `CCCCCCCCSC(=O)Oc1cc(Cl)nnc1-c1ccccc1`, the call was inactive.

`N#Cc1ccccn1`: the result was inactive.

In the case of `O=S(=O)(c1ccc(Cl)cc1)c1ccc(Cl)cc1`, the call was inactive.

Turning to `CN(C)P(=O)(N(C)C)N(C)C`, the outcome was inactive.

For `CCOC(=O)Nc1cccc(OC(=O)Nc2ccccc2)c1`, the outcome was inactive.

For `C=CC#N`, the compound was classed as inactive.

On to `COc1ccc(C=O)cc1`, for which the outcome was inactive.

Regarding `O=P(O)(O)CN(CP(=O)(O)O)CP(=O)(O)O`, the compound was called inactive.

As for `COP(=O)(OC)O/C(=C\Cl)c1cc(Cl)c(Cl)cc1Cl`, the compound was classed as inactive.

Turning to `C[C@H]1O[C@@H](O[C@H]2[C@@H](O)C[C@H](O[C@H]3[C@@H](O)C[C@H](O[C@H]4CC[C@@]5(C)[C@H](CC[C@@H]6[C@@H]5CC[C@]5(C)[C@@H](C7=CC(=O)OC7)CC[C@]65O)C4)O[C@@H]3C)O[C@@H]2C)C[C@H](O)[C@@H]1O`, the outcome was inactive.

Consider `Cl/C=C/Cl`, for which the compound was called inactive.

With `[O-][Cl+2]([O-])O`, the outcome was inactive.

For the compound `Clc1ccc(COC(Cn2ccnc2)c2ccc(Cl)cc2Cl)cc1` (stereo unspecified), the outcome was inactive.

As for `BrCCBr`, the compound was called inactive.

For `CC(C#N)CCC#N` (stereo unspecified), the compound was classed as inactive.

In the case of `CCOC(=O)CP(=O)(OCC)OCC`, the outcome was inactive.

Regarding `CC(=O)OC(c1ccccc1)C(Cl)(Cl)Cl` (stereo unspecified), the result was inactive.

As to `CNC`, the result was inactive.

With `CCC(=O)c1ccccc1`, the result was inactive.

As for `ClC1=C(Cl)[C@]2(Cl)[C@H]3[C@H]([C@H]4C=C[C@H]3C4)[C@@]1(Cl)C2(Cl)Cl`, the outcome was inactive.

For the compound `Clc1nc(Cl)nc(Cl)n1`, the result was inactive.

Take `CCC(C)c1cccc(C(C)CC)c1O` (stereo unspecified): the outcome was inactive.

With `CC(C)(c1ccc(OCC2CO2)cc1)c1ccc(OCC2CO2)cc1` (stereo unspecified), the result was inactive.

For `COc1cc2c(cc1OC)[C@@]13CCN4CC5=CCO[C@H]6CC(=O)N2[C@H]1[C@H]6[C@H]5C[C@H]43`, the result was inactive.

For the compound `O=[N+]([O-])c1c(Cl)c(Cl)cc(Cl)c1Cl`, the compound was classed as inactive.

Consider `COP(=O)(OC)OC`, for which the compound was classed as inactive.

In the case of `OCc1ccco1`, the result was inactive.

With `CC(C)OC(=O)Nc1ccccc1`, the compound was called inactive.

For the compound `CCCCOCCOC(C)=O`, the result was inactive.

As to `CCOP(=O)(CN(CCO)CCO)OCC`, the compound was called inactive.

As for `O=[N+]([O-])c1ccc2c3c(cccc13)CC2`, the call was inactive.

In the case of `CNC(=O)O/N=C/C(C)(C)S(C)=O` (stereo unspecified), the call was inactive.

As to `O=C/C=C/c1ccccc1`, the compound was called inactive.

On to `CC(C)CCCCCCOC(=O)c1ccccc1C(=O)OCCCCCCC(C)C`, for which the outcome was inactive.

Turning to `CCCCC(CC)CO[N+](=O)[O-]` (stereo unspecified), the outcome was inactive.

Turning to `Nc1ccc(-c2ccc(N)c(Cl)c2)cc1Cl`, the call was inactive.

Consider `Cc1ccccc1C(=O)Nc1cccc(OC(C)C)c1`, for which the result was inactive.

Test system in the next assay: not listed separately
As to the kind of experiment: TOX21_p53_BLA_p2_viability: Viability Assessment in the Tox21 HCT-116 p53 Agonism Beta-lactamase Assay, Phase 2 (AID 2283591).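 Further: compound exposure lasted 16 h at 37 °C; actives lower the ATP signal meaning cytotoxicity.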 The procedure, abridged: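 Cytotoxicity readout: CellTiter-Glo ATP luminescence, 30 min at room temperature, after the beta-lactamase read. Cells were HCT116 exposed 16 h at 37C to compounds pin-transferred at 217-fold dilution from DMSO stocks.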
Regarding `Oc1ccc(-c2ccccc2)cc1`, the call was inactive.

Consider `Nc1cccc2ccccc12`, for which the call was inactive.

Regarding `CCCCCCCCSC(=O)Oc1cc(Cl)nnc1-c1ccccc1`, the outcome was inactive.

`N#Cc1ccccn1`: the outcome was inactive.

As for `CN(C)P(=O)(N(C)C)N(C)C`, the call was inactive.

Regarding `CCOC(=O)Nc1cccc(OC(=O)Nc2ccccc2)c1`, the result was inactive.

On to `C=CC#N`, for which the compound was called inactive.

`COc1ccc(C=O)cc1`: the compound was called inactive.

Turning to `O=P(O)(O)CN(CP(=O)(O)O)CP(=O)(O)O`, the outcome was inactive.

Usually AC50 stands for the concentration at which the activity in the assay is half-maximal. `C[C@H]1O[C@@H](O[C@H]2[C@@H](O)C[C@H](O[C@H]3[C@@H](O)C[C@H](O[C@H]4CC[C@@]5(C)[C@H](CC[C@@H]6[C@@H]5CC[C@]5(C)[C@@H](C7=CC(=O)OC7)CC[C@]65O)C4)O[C@@H]3C)O[C@@H]2C)C[C@H](O)[C@@H]1O`: the AC50 is 35.6 nM (active) and 51.1 nM (active).

On to `BrCCBr`, for which the result was inactive.

As to `CC(C#N)CCC#N` (stereo unspecified), the outcome was inactive.

Take `CNC`: the compound was classed as inactive.

Take `CCC(=O)c1ccccc1`: the outcome was inactive.

On to `ClC1=C(Cl)[C@]2(Cl)[C@H]3[C@H]([C@H]4C=C[C@H]3C4)[C@@]1(Cl)C2(Cl)Cl`, for which the compound was classed as inactive.

With `Clc1nc(Cl)nc(Cl)n1`, the outcome was inactive.

On to `COc1cc2c(cc1OC)[C@@]13CCN4CC5=CCO[C@H]6CC(=O)N2[C@H]1[C@H]6[C@H]5C[C@H]43`, for which the compound was called inactive.

Consider `O=[N+]([O-])c1c(Cl)c(Cl)cc(Cl)c1Cl`, for which the result was inactive.

On to `COP(=O)(OC)OC`, for which the outcome was inactive.

Take `CC(C)OC(=O)Nc1ccccc1`: the compound was classed as inactive.

On to `CCCCOCCOC(C)=O`, for which the result was inactive.

With `CNC(=O)O/N=C/C(C)(C)S(C)=O` (stereo unspecified), the call was inactive.

Regarding `CC(C)CCCCCCOC(=O)c1ccccc1C(=O)OCCCCCCC(C)C`, the compound was called inactive.

`CCCCC(CC)CO[N+](=O)[O-]` (stereo unspecified): the outcome was inactive.

As for `Nc1ccc(-c2ccc(N)c(Cl)c2)cc1Cl`, the compound was called inactive.

In the case of `Cc1ccccc1C(=O)Nc1cccc(OC(C)C)c1`, the compound was called inactive.

Another assay deals with Cellular tumor antigen p53 (Homo sapiens) (UniProt P04637). Description: TOX21_p53_BLA_p2_ratio: Tox21 HCT-116 p53 Agonism Beta-lactamase Assay, Ratio, Phase 2 (AID 2283592). Put shortly: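 In this cell-based reporter format, HCT116 cells were dosed with chemicals delivered from DMSO by 217-fold dilution and incubated 16 h at 37C. Emission at 460 and 530 nm after 2 h CCF4-AM loading provided the ratio, fitted upward versus DMSO.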
Chain of Cellular tumor antigen p53 (Homo sapiens) (P04637 whole entry, looked up): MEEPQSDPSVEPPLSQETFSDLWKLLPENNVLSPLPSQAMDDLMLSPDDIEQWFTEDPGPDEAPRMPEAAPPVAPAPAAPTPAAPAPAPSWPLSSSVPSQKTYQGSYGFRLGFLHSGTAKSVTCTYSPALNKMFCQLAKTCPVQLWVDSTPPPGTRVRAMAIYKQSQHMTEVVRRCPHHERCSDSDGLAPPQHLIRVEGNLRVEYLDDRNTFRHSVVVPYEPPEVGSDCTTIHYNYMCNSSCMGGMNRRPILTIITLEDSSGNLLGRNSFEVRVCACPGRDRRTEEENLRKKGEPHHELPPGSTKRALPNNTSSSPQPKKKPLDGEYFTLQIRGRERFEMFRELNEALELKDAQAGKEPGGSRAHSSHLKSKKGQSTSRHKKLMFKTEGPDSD
As to `Oc1ccc(-c2ccccc2)cc1`, the outcome was inactive.

For `CCCCCCCCSC(=O)Oc1cc(Cl)nnc1-c1ccccc1`, the outcome was inactive.

For the compound `N#Cc1ccccn1`, the result was inactive.

For `O=S(=O)(c1ccc(Cl)cc1)c1ccc(Cl)cc1`, the result was inactive.

For `CN(C)P(=O)(N(C)C)N(C)C`, the outcome was inactive.

As to `CCOC(=O)Nc1cccc(OC(=O)Nc2ccccc2)c1`, the result was inactive.

In the case of `C=CC#N`, the outcome was inactive.

For the compound `COc1ccc(C=O)cc1`, the result was inactive.

Turning to `COP(=O)(OC)O/C(=C\Cl)c1cc(Cl)c(Cl)cc1Cl`, the result was inactive.

With `C[C@H]1O[C@@H](O[C@H]2[C@@H](O)C[C@H](O[C@H]3[C@@H](O)C[C@H](O[C@H]4CC[C@@]5(C)[C@H](CC[C@@H]6[C@@H]5CC[C@]5(C)[C@@H](C7=CC(=O)OC7)CC[C@]65O)C4)O[C@@H]3C)O[C@@H]2C)C[C@H](O)[C@@H]1O`, the result was inactive.

Turning to `Cl/C=C/Cl`, the outcome was inactive.

As to `[O-][Cl+2]([O-])O`, the result was inactive.

`Clc1ccc(COC(Cn2ccnc2)c2ccc(Cl)cc2Cl)cc1` (stereo unspecified): the concentration at half-maximal activity (AC50) was 60.3 µM (active) and 33.3 µM (active) and 23.5 µM (active).

Turning to `BrCCBr`, the outcome was inactive.

Turning to `CCOC(=O)CP(=O)(OCC)OCC`, the result was inactive.

With `CC(=O)OC(c1ccccc1)C(Cl)(Cl)Cl` (stereo unspecified), the outcome was inactive.

With `CNC`, the result was inactive.

As to `CCC(=O)c1ccccc1`, the result was inactive.

For the compound `ClC1=C(Cl)[C@]2(Cl)[C@H]3[C@H]([C@H]4C=C[C@H]3C4)[C@@]1(Cl)C2(Cl)Cl`, the result was inactive.

As for `Clc1nc(Cl)nc(Cl)n1`, the result was inactive.

Consider `CCC(C)c1cccc(C(C)CC)c1O` (stereo unspecified), for which the outcome was inactive.

Consider `CC(C)(c1ccc(OCC2CO2)cc1)c1ccc(OCC2CO2)cc1` (stereo unspecified), for which the result was inactive.

For `COc1cc2c(cc1OC)[C@@]13CCN4CC5=CCO[C@H]6CC(=O)N2[C@H]1[C@H]6[C@H]5C[C@H]43`, the result was inactive.

In the case of `O=[N+]([O-])c1c(Cl)c(Cl)cc(Cl)c1Cl`, the result was inactive.

Consider `COP(=O)(OC)OC`, for which the result was inactive.

As for `OCc1ccco1`, the result was inactive.

On to `CC(C)OC(=O)Nc1ccccc1`, for which the result was inactive.

For the compound `CCCCOCCOC(C)=O`, the result was inactive.

In the case of `CCOP(=O)(CN(CCO)CCO)OCC`, the outcome was inactive.

For the compound `O=[N+]([O-])c1ccc2c3c(cccc13)CC2`, the outcome was inactive.

For `CNC(=O)O/N=C/C(C)(C)S(C)=O` (stereo unspecified), the outcome was inactive.

On to `O=C/C=C/c1ccccc1`, for which the outcome was inactive.

With `CC(C)CCCCCCOC(=O)c1ccccc1C(=O)OCCCCCCC(C)C`, the result was inactive.

Turning to `CCCCC(CC)CO[N+](=O)[O-]` (stereo unspecified), the result was inactive.

As for `Nc1ccc(-c2ccc(N)c(Cl)c2)cc1Cl`, the AC50 is 14.4 µM (active) and 13.7 µM (active) and 16.7 µM (active).

Turning to `Cc1ccccc1C(=O)Nc1cccc(OC(C)C)c1`, the outcome was inactive.
